What all share (conditions): mRNA level, 48 h; actives raise or lower the signal
Read-out in test [1]: Bcl-2 (BAX) gene, BAX (gene 581)
Put plainly: LTEA_HepaRG_BAX: Life Technologies and Expression Analysis (LTEA) Assay for Bcl-2 (BAX) gene using HepaRG (AID 2283470). A digest of the protocol: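 Human HepaRG cells treated in duplicate for 48 h across eight concentrations (max 100 uM, 0.5% DMSO); BAX expression measured by qRT-PCR.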

Read-out in test [2]: adenosine kinase (ADK) gene, ADK (gene 132)
Kind of test: LTEA_HepaRG_ADK: Life Technologies and Expression Analysis (LTEA) Assay for adenosine kinase (ADK) gene using HepaRG (AID 2283471). A digest of the protocol: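 HepaRG (human liver), 48 h chemical exposure, 8-pt half-log series, top 100 uM, 0.5% DMSO vehicle. Readout: ADK mRNA by qRT-PCR vs housekeeping genes; bidirectional curve fit relative to DMSO baseline.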

Read-out in test [3]: Alpha-fetoprotein (AFP) gene, AFP (gene 174)
Kind of test: LTEA_HepaRG_AFP: Life Technologies and Expression Analysis (LTEA) Assay for Alpha-fetoprotein (AFP) gene using HepaRG (AID 2283472). A digest of the protocol: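 Measures AFP mRNA change in HepaRG after 48 h chemical exposure (8 half-log concentrations, highest 100 uM, 0.5% DMSO). Fold change relative to DMSO, fitted in both directions.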

Read-out in the next test: BCL2L11 (gene 10018)
Put plainly: LTEA_HepaRG_BCL2L11: Life Technologies and Expression Analysis (LTEA) Assay for Bcl-2 (BCL2L11) gene using HepaRG (AID 2283473). A digest of the protocol: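 HepaRG, 48 h exposure, 8-pt half-log series from 100 uM in 0.5% DMSO, duplicates; qRT-PCR (Fluidigm TaqMan) for BCL2L11, housekeeping-normalized; bidirectional curve fit relative to DMSO baseline.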

Read-out in test [4]: Apolipoprotein A-V (APOA5) gene, APOA5 (gene 116519)
Put plainly: LTEA_HepaRG_APOA5: Life Technologies and Expression Analysis (LTEA) Assay for Apolipoprotein A-V (APOA5) gene using HepaRG (AID 2283474). In outline:
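HepaRG, 48 h chemical exposure in serum-free induction medium, 8-pt half-log series (top 100 uM), 0.5% DMSO vehicle, duplicates. Readout: APOA5 mRNA by qRT-PCR, housekeeping-normalized; bidirectional fit vs DMSO baseline.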

Read-out in test [5]: Apoptosis regulator Bcl-2 (Homo sapiens) (UniProt P10415)
Kind of test: LTEA_HepaRG_BCL2: Life Technologies and Expression Analysis (LTEA) Assay for Bcl-2 gene using HepaRG (AID 2283475). A digest of the protocol:
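Each chemical was tested in duplicate on HepaRG cultures held in serum-free induction medium for 48 h, highest concentration 100 uM with half-log dilutions. Transcript levels came from multiplexed qRT-PCR, normalised to housekeeping genes; activity was scored in either direction relative to DMSO.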

Read-out in test [6]: Bcl-2 (BID) gene, BID (gene 637)
Put plainly: LTEA_HepaRG_BID: Life Technologies and Expression Analysis (LTEA) Assay for Bcl-2 (BID) gene using HepaRG (AID 2283476). In outline:
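Assay used HepaRG hepatic cells treated 48 h in serum-free medium with half-log dilutions from 100 uM. Endpoint: BID mRNA, qRT-PCR, normalized to ACTB/GAPDH/POLR2A.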

Read-out in a further test: Caspase-3 (Homo sapiens) (UniProt P42574)
Put plainly: LTEA_HepaRG_CASP3: Life Technologies and Expression Analysis (LTEA) Assay for cysteine-aspartic acid protease (CASP3) using HepaRG (AID 2283477). A digest of the protocol:
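HepaRG, 48 h exposure, 8 conc. (top 100 uM, half-log steps, duplicate), 0.5% DMSO vehicle; qRT-PCR of CASP3 transcript, housekeeping-normalised (ACTB/GAPDH/POLR2A); bidirectional curve fit vs DMSO baseline.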

Read-out in test [7]: Cytochrome P450 (CYP24A1), CYP24A1 (gene 1591)
Put plainly: LTEA_HepaRG_CYP24A1: Life Technologies and Expression Analysis (LTEA) Assay for Cytochrome P450 (CYP24A1) using HepaRG (AID 2283478). A digest of the protocol:
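qRT-PCR read-out: CYP24A1 transcript levels normalized to three housekeeping genes, bidirectional curve fits against 0.5% DMSO baseline. Human HepaRG cells treated 48 h with chemicals at eight concentrations from 100 uM in half-log steps.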

Read-out in test [8]: Cytochrome P450 (CYP1A2), CYP1A2 (gene 1544)
Kind of test: LTEA_HepaRG_CYP1A2: Life Technologies and Expression Analysis (LTEA) Assay for Cytochrome P450 (CYP1A2) using HepaRG (AID 2283479). In outline:
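HepaRG, 48 h exposure, top 100 uM, half-log 8-pt, 0.5% DMSO vehicle, duplicates. Readout: TaqMan qRT-PCR of CYP1A2 mRNA, housekeeping-normalized (ACTB/GAPDH/POLR2A). Gain/loss fit relative to DMSO baseline.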

Read-out in test [9]: cysteine-aspartic acid protease (CASP8), CASP8 (gene 841)
Kind of test: LTEA_HepaRG_CASP8: Life Technologies and Expression Analysis (LTEA) Assay for cysteine-aspartic acid protease (CASP8) using HepaRG (AID 2283480). A digest of the protocol:
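CASP8 transcript measured by TaqMan qRT-PCR with ACTB/GAPDH/POLR2A normalization, after 48 h chemical exposure of HepaRG cells in serum-free induction medium. Eight concentrations, top 100 uM, half-log steps, 0.5% DMSO vehicle; fits in both directions versus DMSO.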

Read-out in test [10]: Cytochrome P450 (CYP2B6), CYP2B6 (gene 1555)
Put plainly: LTEA_HepaRG_CYP2B6: Life Technologies and Expression Analysis (LTEA) Assay for Cytochrome P450 (CYP2B6) using HepaRG (AID 2283481). In outline: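 Read-out is CYP2B6 mRNA by TaqMan qRT-PCR, normalized to three housekeeping genes and fitted bidirectionally against 0.5% DMSO baseline. Human HepaRG cells received test chemicals for 48 h, top concentration 100 uM, half-log dilutions.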

Read-out in test [11]: Cytochrome P450 2C19 (Homo sapiens) (UniProt P33261)
Put plainly: LTEA_HepaRG_CYP2C19: Life Technologies and Expression Analysis (LTEA) Assay for CYP2C19 using HepaRG (AID 2283482). A digest of the protocol: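 HepaRG, 48 h chemical exposure, 8-pt half-log series from 100 uM in 0.5% DMSO, duplicates. Readout: CYP2C19 mRNA by TaqMan qRT-PCR, housekeeping-normalized. Bidirectional fit vs DMSO baseline; phenobarbital 1mM as induction control.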

Read-out in the next test: CYP2C8 (gene 1558)
Kind of test: LTEA_HepaRG_CYP2C8: Life Technologies and Expression Analysis (LTEA) Assay for CYP2C8 using HepaRG (AID 2283483). In outline:
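CYP2C8 expression measured by TaqMan qRT-PCR and normalized to three housekeeping genes. HepaRG cultures were treated for 48 h with an eight-point half-log series topping at 100 uM, vehicle 0.5% DMSO, duplicates; fitted both directions against DMSO.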

Read-out in the next test: CYP2C9 (gene 1559)
Put plainly: LTEA_HepaRG_CYP2C9: Life Technologies and Expression Analysis (LTEA) Assay for CYP2C9 using HepaRG (AID 2283484). A digest of the protocol:
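CYP2C9 transcript level, quantified by TaqMan qRT-PCR against three housekeeping genes, was fitted bidirectionally relative to 0.5% DMSO. HepaRG cultures were treated 48 h, in duplicate, at eight half-log concentrations topping at 100 uM.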

Read-out in another test: CYP2E1 (gene 1571)
Kind of test: LTEA_HepaRG_CYP2E1: Life Technologies and Expression Analysis (LTEA) Assay for CYP2E1 using HepaRG (AID 2283485). A digest of the protocol: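 Assay uses 48 h exposure of HepaRG hepatic cells, eight concentrations to 100 uM. Expression of CYP2E1 is quantified by TaqMan qRT-PCR with ACTB, GAPDH and POLR2A normalization; curves fitted in both directions relative to vehicle.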

Read-out in a further test: CYP4A11 (gene 1579)
Put plainly: LTEA_HepaRG_CYP4A11: Life Technologies and Expression Analysis (LTEA) Assay for CYP4A11 using HepaRG (AID 2283486). In outline: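 CYP4A11 transcript levels were quantified by TaqMan qRT-PCR after HepaRG human liver cells were treated for 48 hours with test chemicals (top 100 uM, half-log dilutions, 0.5% DMSO). Gain or loss of signal was fitted relative to DMSO.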

Read-out in test [12]: Cytochrome P450 3A4 (Homo sapiens) (UniProt P08684)
Kind of test: LTEA_HepaRG_CYP3A4: Life Technologies and Expression Analysis (LTEA) Assay for CYP3A4 using HepaRG (AID 2283487). A digest of the protocol: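 CYP3A4 transcript measured by TaqMan qRT-PCR and normalized to three housekeeping genes after 48 h chemical exposure of human HepaRG cells. Top concentration 100 uM, half-log steps, 0.5% DMSO vehicle; gain or loss fitted against DMSO baseline.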

Read-out in test [13]: DNA damage-inducible transcript 3 (DDIT3), DDIT3 (gene 1649)
Put plainly: LTEA_HepaRG_DDIT3: Life Technologies and Expression Analysis (LTEA) Assay for DNA damage-inducible transcript 3 (DDIT3) using HepaRG (AID 2283488). In outline:
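Eight-point concentration-response (100 uM highest, half-log dilutions) in HepaRG, 48 h, duplicate wells. Endpoint: qRT-PCR mRNA, normalized (ACTB, GAPDH, POLR2A), bidirectional fitting with DMSO as baseline.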

Read-out in test [14]: Pro-epidermal growth factor (Homo sapiens) (UniProt P01133)
Put plainly: LTEA_HepaRG_EGF: Life Technologies and Expression Analysis (LTEA) Assay for Epidermal growth factor (EGF) using HepaRG (AID 2283489). In outline: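 qRT-PCR readout of EGF transcript after 48 h chemical exposure of HepaRG cells; eight concentrations from 100 uM down in half-log steps, duplicate wells, 0.5% DMSO vehicle. Bidirectional curve fitting against DMSO baseline.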

Active and inactive are the calls of the source. The calls were made as follows: active = hit-call score of the fitted dose curve at least 0.9, where 1 is the maximum; inactive = score below 0.9.

Sequence of Apoptosis regulator Bcl-2 (Homo sapiens) (P10415 whole entry, looked up): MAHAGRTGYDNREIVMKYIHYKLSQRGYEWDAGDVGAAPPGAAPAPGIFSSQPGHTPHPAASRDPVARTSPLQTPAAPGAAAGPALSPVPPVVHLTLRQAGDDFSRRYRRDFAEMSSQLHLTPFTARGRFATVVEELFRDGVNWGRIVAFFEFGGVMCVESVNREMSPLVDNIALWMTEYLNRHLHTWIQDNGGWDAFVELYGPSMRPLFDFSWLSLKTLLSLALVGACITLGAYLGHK
Sequence of Cytochrome P450 2C19 (Homo sapiens) (P33261 whole entry, looked up): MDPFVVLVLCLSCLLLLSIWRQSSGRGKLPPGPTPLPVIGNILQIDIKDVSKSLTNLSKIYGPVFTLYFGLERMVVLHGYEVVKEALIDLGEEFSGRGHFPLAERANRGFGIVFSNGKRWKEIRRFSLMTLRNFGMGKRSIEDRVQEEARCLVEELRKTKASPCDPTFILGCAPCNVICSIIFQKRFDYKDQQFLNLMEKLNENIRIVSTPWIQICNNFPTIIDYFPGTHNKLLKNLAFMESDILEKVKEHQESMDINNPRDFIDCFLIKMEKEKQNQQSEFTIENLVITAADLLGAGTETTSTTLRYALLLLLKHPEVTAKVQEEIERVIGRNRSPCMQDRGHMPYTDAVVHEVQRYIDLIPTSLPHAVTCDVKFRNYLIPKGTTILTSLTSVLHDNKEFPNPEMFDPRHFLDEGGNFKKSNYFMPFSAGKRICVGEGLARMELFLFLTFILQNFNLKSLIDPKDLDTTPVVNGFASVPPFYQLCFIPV
Sequence of Caspase-3 (Homo sapiens) (P42574 whole entry, looked up): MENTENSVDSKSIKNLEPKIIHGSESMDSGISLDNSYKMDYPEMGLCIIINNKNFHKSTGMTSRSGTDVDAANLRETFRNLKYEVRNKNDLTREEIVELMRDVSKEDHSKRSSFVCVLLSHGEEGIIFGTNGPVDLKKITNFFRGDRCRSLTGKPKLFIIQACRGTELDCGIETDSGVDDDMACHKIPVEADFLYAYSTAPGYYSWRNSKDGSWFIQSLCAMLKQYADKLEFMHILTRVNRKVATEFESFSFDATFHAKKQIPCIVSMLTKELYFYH
Sequence of Cytochrome P450 3A4 (Homo sapiens) (P08684 whole entry, looked up): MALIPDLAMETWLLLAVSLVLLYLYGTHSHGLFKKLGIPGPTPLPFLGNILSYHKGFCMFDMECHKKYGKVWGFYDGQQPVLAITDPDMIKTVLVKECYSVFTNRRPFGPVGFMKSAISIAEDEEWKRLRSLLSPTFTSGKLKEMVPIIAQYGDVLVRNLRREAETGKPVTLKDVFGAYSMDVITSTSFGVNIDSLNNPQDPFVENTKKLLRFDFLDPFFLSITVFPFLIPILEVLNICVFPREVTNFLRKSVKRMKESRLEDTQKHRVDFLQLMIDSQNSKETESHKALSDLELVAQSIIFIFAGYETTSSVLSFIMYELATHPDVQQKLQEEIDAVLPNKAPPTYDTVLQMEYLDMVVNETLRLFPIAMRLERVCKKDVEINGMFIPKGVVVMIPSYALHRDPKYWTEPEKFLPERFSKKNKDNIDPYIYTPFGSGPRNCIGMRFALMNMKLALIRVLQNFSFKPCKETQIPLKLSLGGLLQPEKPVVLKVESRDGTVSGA

Regarding `CCCCCCCCCCCCCCOS(=O)(=O)O`, the call (in [1]; in [2]; with BCL2L11 (gene 10018); in test [4]; in test [5]; in test [6]) was inactive. The result (with Caspase-3 (Homo sapiens); in [7]; in test [8]; in [9]; in [11]; in [12]) was inactive. Further, the compound was classed as inactive in test [13] and in test [14]. In addition, the AC50 (in general, the midpoint of the concentration-response curve, whichever way the signal moves) in [3] is 50 µM (active); in [10], 85.6 µM (active); with CYP2C8 (gene 1558), 12.6 µM (active); with CYP2C9 (gene 1559) it was 64.4 µM (active); in the test with CYP2E1 (gene 1571), 42.3 µM (active); in the test with CYP4A11 (gene 1579) it was 4.9 µM (active).
On to `CCC(C)N(C)C(=O)c1cc2ccccc2c(-c2ccccc2Cl)n1` (stereo not drawn), for which the compound was classed as inactive (in test [1]; in test [2]; in test [4]; in test [5]; in [6]; in the test with Caspase-3 (Homo sapiens)). Besides, the outcome (in test [7]; in test [9]; with CYP2C9 (gene 1559); in [14]) was inactive. The AC50 is 31.8 µM (active) in test [3]; 31.8 µM (active) in the test with BCL2L11 (gene 10018); 50.5 µM (active) in test [8]; 1.38 µM (active) in test [10]; 4.31 µM (active) in test [11]; 1.77 µM (active) with CYP2C8 (gene 1558). Further, the figures for the AC50 (in the test with CYP2E1 (gene 1571); with CYP4A11 (gene 1579); in [13]) were 14.1 µM (active), 15.4 µM (active) and 46.6 µM (active), respectively.
Turning to `O=C(N[C@@H](c1ccccc1)[C@@H]1CCCCN1)c1cccc(C(F)(F)F)c1Cl`, the call in test [1], in [4], in test [5], in test [6], in test [7] and in test [8] was inactive. The result (with CYP2C8 (gene 1558); in test [14]) was inactive. Besides, the AC50 in [2] is 78.2 µM (active); in [3], 25.5 µM (active); in the test with BCL2L11 (gene 10018), 85.7 µM (active); in the test with Caspase-3 (Homo sapiens) it was 50 µM (active); in test [9], 82.8 µM (active); in [10] it was 32.7 µM (active). For the same compound, the AC50 in test [11] is 78.8 µM (active); with CYP2C9 (gene 1559), 36.1 µM (active); with CYP2E1 (gene 1571), 13.1 µM (active); with CYP4A11 (gene 1579) it was 24.2 µM (active); in [12] it was 86.9 µM (active).

The values above are taken from PubChem BioAssay (EPA / NIEHS).
